{"source": "PubChem BioAssay AID1788", "about": "(Vanderbilt High Throughput Screening Facility, 2009)", "tested_on": "Phorbol Ester (mouse)", "experiment": "PubChem AID 1788", "conditions": "MDS Pharma lead profiling panel, radioligand binding, at 10 µM, active compounds read high", "note": "A number with no mark means an inactive call. No rule for the calls is given here."}
{"smiles": "CCOC(=O)N1CCC(NCCNC(=O)c2ccccc2C)CC1", "values": [{"measurement": "inhibition", "result": 25, "unit": "%"}]}
